According to PubChem BioAssay (NCATS):
Active and inactive are the calls of the source. Where a call stands in place of a potency, no number is given. The call rests on the fitted dose curve; in most records, active means well fitted cell-killing curve with a large enough effect; inconclusive means small, poorly fitted or top-dose-only effect; inactive means flat fitted curve, though single readings scatter.

Assay: MultiTox-Fluor Cytotoxicity Assay - LYMP1-003 - Live Cells (AID 962)
Details: LYMP1-003 lymphoblastoid cells, MultiTox-Fluor live-cell protease fluorescence; series mostly up to 92.2 µM
Description: NIH Chemical Genomics Center [NCGC]
NIH Molecular Libraries Screening Centers Network [MLSCN]
National Institutes of Environmental Health Sciences [NIEHS]
National Toxicology Program [NTP]
We have developed a 1536-well cell-based assay for quantitative high throughput screening (qHTS) against a number of cell lines to determine in vitro cytotoxicity of small molecules. This particular assay uses a human lymphoblastoid cell line (LYMP1-003) purchased from Coriell Institute.
NCGC Assay Protocol Summary:
The MultiTox-Fluor Cytotoxicity Assay (Promega) is a homogeneous method to simultaneously measure the relative number of live and dead cells in culture by detecting changes in cell membrane integrity. There are two fluorogenic peptide substrates in the assay reagent. Viable cells are determined when the cell-permeant substrate (GF-AFC) enters the cell and is cleaved by protease from live cells resulting in liberated fluorophore. This live-cell protease activity restricted to viable cells is proportional to cell number. The dead cells are determined by using fluorogenic cell-impermeant peptide substrate (bis-AAF-R110) which cleaved by dead cell proteases leaking from damaged cell membrane.
Using the MultiTox-Fluor Cytotoxicity Assay, the relative number of live cells was measured in the lymphoblastoid cell line with complete culture medium following compound treatment for 16 hours. The assay was performed in opaque black Kalypsys 1536-well plates. In the screen, tetraoctylammonium bromide was used as positive control. Library compounds were measured for their ability to cause acute toxicity in the cell line, as reflected by a decrease in live cell protease activity, in a concentration-dependent manner. […] AC50 values were determined from concentration-response data modeled with the standard Hill equation.
qHTS protocol for MultiTox-Fluor Cytotoxicity assay
[Step] [Parameter] [Value] [Description]
1. Reagent; 5 uL; 2500 lymphoblastoid cells/well
2. Time; 5 hr; 37 C incubation
4. Controls; 23 nL; Tetraoctylammonium bromide 6.4pM to 92 uM
5. Time; 16 hr; 37 C incubation
6. Reagent; 5 uL; MuliTox-Fluor Assay reagent
7. Time; 60 min; Room Temperature
8. Detection; live-cell fluorescence (Ex/Em=405/510); EnVision plate reader
Keywords: cell viability, cytotoxicity, lymphoblastoid cell line, fluorescence, NTPHTS, NTPHTS_NCGC, NIEHS, EPA, DSSTox, MLSMR, MLSCN, NIH Roadmap, qHTS, NCGC
Potency means the concentration at half of the fitted maximal effect.

Compound	Potency
O=c1[nH]cnc2c1ncn2[C@H]1CC[C@@H](CO)O1	inactive
O=C(O)Cc1cccc2ccccc12	inactive
O=c1c(-c2ccc(O)cc2)coc2cc(O)ccc12	inactive
CCCNC(=O)NS(=O)(=O)c1ccc(Cl)cc1	inactive
O=c1cc(-c2ccc(O)cc2)oc2cc(O)cc(O)c12	inactive
CCCCC1C(=O)N(c2ccccc2)N(c2ccccc2)C1=O	inactive
O=c1c(O)c(-c2ccc(O)cc2)oc2cc(O)cc(O)c12	inactive
CC1=C(/C=C/C(C)=C/C=C/C(C)=C/C(=O)Nc2ccc(O)cc2)C(C)(C)CCC1	50.1 µM (active)
CC(=O)O[C@]1(C(C)=O)CC[C@H]2[C@@H]3C=C(Cl)C4=CC(=O)[C@@H]5C[C@@H]5[C@]4(C)[C@H]3CC[C@@]21C	inactive
O=C1NC(=O)C(c2ccccc2)(c2ccccc2)N1	inactive
CN(C)CCC(c1ccccc1)c1ccccn1 (centres undefined)	inactive
CCn1cc(C(=O)O)c(=O)c2ccc(C)nc21	inactive
CC(=O)c1ccc(S(=O)(=O)NC(=O)NC2CCCCC2)cc1	inactive
O=C(O)c1cc(O)c2c(c1)C(=O)c1cccc(O)c1C2=O	inactive
